3CLpro inhibitor – SARS-CoV 3CLpro protease inhibition | P0C6X7 | recombinant SARS-CoV 3CLpro, quenched FRET peptide cleavage | inhibition, % at 6 µM | 0.14% of 290,000 active | AID 1706; in the data active = inhibition above about 12%
BioA inh – blocks M. tuberculosis BioA enzyme activity. purified M. tuberculosis BioA enzyme, plate reader. inhibition, % at 9.99 µM. 0.096% of 360,000 active. AID 602481; in the data active = inhibition above about 40%
Y pestis TopoI – inhibitors of Yersinia pestis topoisomerase I; Y. pestis Topo-I cleavage product accumulation, plate reader; activity, % at 10 µM; 0.064% of 360,000 active; in the data active = activity above about 50%, passing the limit was not always enough
BJeLR viability – BJeLR cell viability loss. BJeLR (HRASV12) viability, CellTiter-Glo ATP luminescence, 48 h. inhibition, % (test concentration not listed). 0.17% of 300,000 active. AID 1554; in the data active = inhibition above about 50%
PfHsp40 rescue – restores yeast growth despite PfHsp40 toxicity. S. cerevisiae expressing PfHsp40, growth rescue, ATP luminescence. growth rescue, % at 12.5 µM. 0.68% of 340,000 active. AID 504582; in the data active = growth rescue above about 28%, passing the limit was not always enough;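 also: yeast W303a lacking pdr1 and pdr3 grown in galactose medium; growth measured after three days at 30 °C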
MazEF act – increases E. coli MazEF RNase cleavage of RNA; FAM/BHQ RNA-DNA oligo cleavage fluorescence, 5 h; activation, % at 20 µM; 0.32% of 350,000 active; P0AE70; AID 504720; in the data active = activation above about 50%
Target sequence (P0AE70 whole entry, looked up): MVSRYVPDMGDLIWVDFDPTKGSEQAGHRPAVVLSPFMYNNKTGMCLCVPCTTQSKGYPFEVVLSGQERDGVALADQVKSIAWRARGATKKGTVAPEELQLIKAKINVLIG
Starred values were filed as active, the others as inactive; · = no result given; + = active, no number. Hits are enriched below; roughly 1.1% of the tested compounds scored in any of these assays.

SMILES	3CLpro inhibitor	BioA inh	Y pestis TopoI	BJeLR viability	PfHsp40 rescue	MazEF act
C/C(=N\NC(=S)NC1CCCCC1)c1cccs1	4	-1	-8	-1	3	-3
CCCCOc1cccc(-c2cc(C(=O)NNC(=S)NCC)c3ccccc3n2)c1	4	0	12	17	47*	3
C[C@H](CO)N1C[C@H](C)[C@H](CN(C)C(=O)Nc2cccc3ccccc23)Oc2ccc(NC(=O)Nc3ccc4c(c3)OCO4)cc2C1=O	·	-6	·	·	·	·
Cc1ccc(Nc2ccc(-n3ccnc3)nn2)cc1C	-2	13	-8	16	66*	5
COc1ccc(NC(=O)Nc2ccc3c(c2)C(=O)N([C@H](C)CO)C[C@@H](C)[C@H](CN(C)S(=O)(=O)c2ccc(Cl)cc2)OCCCC[C@@H](C)O3)cc1	·	0	·	·	·	·
Cn1ccsc1=NC(=O)c1ccc([N+](=O)[O-])o1	0	0	-13	-3	248*	-1
COc1ccc(S(=O)(=O)Nc2ccc3c(c2)CC(=O)N([C@@H](C)CO)C[C@H](C)[C@@H](CN(C)C(=O)Nc2ccc(F)cc2)O3)cc1	·	-2	·	·	·	·
CCNC(=O)N1C(=O)C2(OCCO2)c2ccccc21	-2	-3	-2	7	-1	5
C[C@H]1CN([C@@H](C)CO)S(=O)(=O)c2ccc(-c3ccccc3)cc2O[C@H]1CN(C)C(=O)c1ccccc1F	·	-2	·	·	·	·
O=C(Cn1cc(C(=O)C(F)(F)F)c2ccccc21)N1CCOCC1	4	·	4	-4	48*	7
Cc1noc(C)c1NC(=O)N[C@H]1CC[C@H](CCNC(=O)C2CCOCC2)O[C@H]1CO	·	7	·	·	·	·
Cc1cc(NC(=O)CCC(=O)N(Cc2ccco2)C(C(=O)NC2CCCC2)c2ccccc2F)no1 (stereo not drawn)	1	0	19	0	-1	11
COc1ccc(S(=O)(=O)N(C)C[C@@H]2OCCCC[C@H](C)Oc3ccc(NC(=O)c4ccccc4)cc3C(=O)N([C@H](C)CO)C[C@H]2C)cc1	·	-2	·	·	·	·
C/C=C/c1cnc2c(c1)C(=O)N([C@@H](C)CO)C[C@@H](C)[C@H](CN(C)C(=O)c1cccc(F)c1)O2	·	6	·	·	·	·
C[C@@H]1CN([C@H](C)CO)C(=O)c2cc(C3=CCCCC3)cnc2O[C@H]1CN(C)C(=O)C1CCOCC1	·	1	·	·	·	·
COc1ccc(OCCCC(=O)Nc2nc(-c3ccccn3)cs2)cc1	-1	-1	9	-4	-1	29
COCC(=O)N1C[C@H](C)[C@@H](OC)CN(C)C(=O)c2ccc(NC(=O)NC(C)C)cc2OC[C@H]1C	·	0	·	·	·	·
O=C(C[C@@H]1C[C@H]2c3cc(NS(=O)(=O)c4ccc(F)cc4)ccc3O[C@H]2[C@@H](CO)O1)NCC1CC1	·	-1	·	·	·	·
C#Cc1ccc([C@H]2C=C(C(=O)N3CCOCC3)O[C@@H](OCCCCO)C2)cc1	·	-1	·	·	·	·
O=S(=O)(Nc1nccs1)c1ccc(Br)cc1	1	·	4	-3	-1	-6
Nc1c(C(=O)C2CC2)sc2nc(-c3ccccc3)cc(C(F)(F)F)c12	4	-4	12	-4	1	+
Cc1cc(-n2c(SCC(=O)NCCC3=CCCCC3)nc3n[nH]c(C)c3c2=N)ccc1Cl	3	3	18	59*	-1	3
Nc1nc(Sc2ccc([N+](=O)[O-])c3nonc23)c2[nH]cnc2n1	·	·	-28	·	7	60*
Oc1c(CN2CCOCC2)cc(COCc2ccccc2)c2cccnc12	0	0	14	16	65*	-8
O=C(C1COc2ccccc2O1)N1CCN(c2ccccc2Cl)CC1 (stereo not drawn)	-1	·	3	-1	35*	7
CC1(C)CC(=O)C2=C(C1)OC(N)=C(C#N)C21CCN(Cc2ccccc2)CC1	5	-2	-7	-17	0	50*
CCOC(=O)c1c2c(n(-c3ccc(OC)cc3)c1C)C(=O)C(=O)c1ccccc1-2	·	·	5	·	85*	8
O=C(O)CSc1nnc(-c2ccccc2O)n1Cc1ccccc1	1	-2	2	-1	0	5
COc1ccc(-c2ccc(SC)nn2)cc1	-3	1	-6	66*	0	-3
CCC(C)c1ccc(NC(=S)NCc2ccccc2OC)cc1 (stereo not drawn)	-1	·	-4	1	84*	8
